The source of these data is the supplement of paper PMC10849652.

Targets with a hit are over-represented here; the source holds about 7,900 in all. About 0.6% of all pairs of compound and target were hits. Unmarked numbers belong to inactive results.

Holding throughout (test): log2 fold change, soluble protein after heating vs DMSO (PISA); higher = thermal stabilisation; K562 cells, 10 uM, 30 min; active = over 0.2 and 3.5 SD of the protein, either way, in both replicates (recomputed)
Compound in test [1]: NC(=O)Nc1cc(-c2cccc(F)c2)sc1C(=O)N[C@H]1CCCNC1
In outline: (§1)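 Quantification of soluble protein used TMTpro 16plex LC-MS/MS, with channel sums equalised. Samples were the supernatant after 21,000xg for 90 min of pooled aliquots from K562 cells (2×10^6 cells/mL) treated with 10 μM compound for 30 min, heated for 3 min over 48°C-58°C, and extracted in PBS with 0.5% NP-40 at 4°C. Values, from duplicates, describe thermal stability against control samples on a log2 fold-change scale.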

Compound in test [2]: NC(=O)c1cnc(N[C@@H]2CCCC[C@@H]2N)nc1Nc1cccc(-n2nccn2)c1
Put shortly: as §1

Compound in test [3]: NC1(c2ccc(-c3nc4ccn5c(=O)[nH]nc5c4cc3-c3ccccc3)cc2)CCC1
In outline:
as §1

Compound in test [4]: NCC(=O)Nc1ccc(-n2nc(C(F)(F)F)cc2-c2ccc3c(ccc4ccccc43)c2)cc1
In outline: as §1

Compound in a further test: Nc1ccccc1NC(=O)c1ccc(CNC(=O)OCc2cccnc2)cc1 [entinostat]
Put shortly:
as §1

Compound in another test: O=C(CCCCCCC(=O)Nc1ccccc1)NO [vorinostat]
In outline: as §1

Compound in another test: O=C(CCCCCCNC(=O)c1cnc(N(c2ccccc2)c2ccccc2Cl)nc1)NO [citarinostat]
Put shortly:
as §1

Compound in a further test: O=C(O)c1ccc2c(c1)nc(Nc1cccc(Cl)c1)c1ccncc12 [silmitasertib]
Put shortly:
as §1

Compound in test [5]: O=C1NC(=O)C(c2cnc3ccccn23)=C1c1cn2c3c(cc(F)cc13)CN(C(=O)N1CCCCC1)CC2
In outline:
as §1

Compound in test [6]: c1cc(OCCN2CCCCC2)cc(-c2n[nH]c3ccc(-c4nnc[nH]4)cc23)c1
In outline: as §1

Compound in another test: c1cn2cc(-c3ccc4cn[nH]c4c3)nc(Nc3ccc(N4CCOCC4)cc3)c2n1 [entospletinib]
Put shortly:
as §1

Chain of UniProt Q96T76 (Q96T76 whole entry, looked up): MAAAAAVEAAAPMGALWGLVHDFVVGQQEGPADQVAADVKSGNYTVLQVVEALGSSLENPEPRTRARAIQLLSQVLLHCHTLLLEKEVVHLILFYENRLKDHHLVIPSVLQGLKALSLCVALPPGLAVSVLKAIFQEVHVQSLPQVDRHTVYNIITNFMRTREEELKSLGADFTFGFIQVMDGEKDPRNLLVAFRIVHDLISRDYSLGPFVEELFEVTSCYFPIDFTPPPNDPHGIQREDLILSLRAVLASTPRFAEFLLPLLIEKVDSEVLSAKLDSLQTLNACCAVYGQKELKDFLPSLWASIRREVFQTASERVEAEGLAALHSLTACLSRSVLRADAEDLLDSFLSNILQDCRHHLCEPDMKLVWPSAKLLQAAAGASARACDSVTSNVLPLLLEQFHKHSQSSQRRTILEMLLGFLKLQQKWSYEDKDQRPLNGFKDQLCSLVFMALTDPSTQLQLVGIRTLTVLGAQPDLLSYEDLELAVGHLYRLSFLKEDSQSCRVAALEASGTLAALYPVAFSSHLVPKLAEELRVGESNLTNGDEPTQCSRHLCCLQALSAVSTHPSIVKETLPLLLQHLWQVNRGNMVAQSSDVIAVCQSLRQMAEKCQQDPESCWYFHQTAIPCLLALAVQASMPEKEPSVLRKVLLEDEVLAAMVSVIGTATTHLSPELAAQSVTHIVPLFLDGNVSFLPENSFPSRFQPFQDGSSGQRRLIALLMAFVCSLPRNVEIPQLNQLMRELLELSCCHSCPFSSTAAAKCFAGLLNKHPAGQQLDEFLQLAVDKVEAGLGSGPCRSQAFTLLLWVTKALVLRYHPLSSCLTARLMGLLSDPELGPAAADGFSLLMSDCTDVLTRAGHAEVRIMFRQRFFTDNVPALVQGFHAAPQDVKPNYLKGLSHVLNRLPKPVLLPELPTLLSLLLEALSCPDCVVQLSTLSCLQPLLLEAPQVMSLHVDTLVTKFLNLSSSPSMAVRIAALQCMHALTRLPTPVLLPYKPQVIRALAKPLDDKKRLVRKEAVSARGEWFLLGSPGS
Chain of UniProt Q8NCE2 (Q8NCE2 whole entry, looked up): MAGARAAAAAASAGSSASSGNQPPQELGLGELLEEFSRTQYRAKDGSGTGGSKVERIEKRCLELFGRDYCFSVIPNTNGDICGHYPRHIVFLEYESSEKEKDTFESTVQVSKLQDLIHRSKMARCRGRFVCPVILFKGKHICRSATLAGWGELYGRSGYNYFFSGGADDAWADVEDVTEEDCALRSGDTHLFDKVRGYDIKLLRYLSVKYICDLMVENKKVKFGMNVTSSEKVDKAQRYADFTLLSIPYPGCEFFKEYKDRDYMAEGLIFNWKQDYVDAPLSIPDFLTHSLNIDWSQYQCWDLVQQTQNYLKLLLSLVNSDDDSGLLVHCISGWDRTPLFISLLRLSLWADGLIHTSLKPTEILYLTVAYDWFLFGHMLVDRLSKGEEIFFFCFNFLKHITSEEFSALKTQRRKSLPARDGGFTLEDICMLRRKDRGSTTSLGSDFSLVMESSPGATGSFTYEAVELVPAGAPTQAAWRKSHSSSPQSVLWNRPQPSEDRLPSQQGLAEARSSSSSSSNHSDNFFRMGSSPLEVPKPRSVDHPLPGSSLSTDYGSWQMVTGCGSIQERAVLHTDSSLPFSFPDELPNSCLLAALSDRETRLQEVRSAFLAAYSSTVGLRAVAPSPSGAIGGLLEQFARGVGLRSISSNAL
Chain of UniProt P25208 (P25208 whole entry, looked up): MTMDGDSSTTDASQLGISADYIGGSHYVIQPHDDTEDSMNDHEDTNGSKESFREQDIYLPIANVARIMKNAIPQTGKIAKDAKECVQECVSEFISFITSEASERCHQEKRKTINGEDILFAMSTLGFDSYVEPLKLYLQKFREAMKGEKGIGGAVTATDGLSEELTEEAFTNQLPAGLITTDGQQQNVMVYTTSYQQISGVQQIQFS
Chain of UniProt Q9Y2X3 (Q9Y2X3 whole entry, looked up): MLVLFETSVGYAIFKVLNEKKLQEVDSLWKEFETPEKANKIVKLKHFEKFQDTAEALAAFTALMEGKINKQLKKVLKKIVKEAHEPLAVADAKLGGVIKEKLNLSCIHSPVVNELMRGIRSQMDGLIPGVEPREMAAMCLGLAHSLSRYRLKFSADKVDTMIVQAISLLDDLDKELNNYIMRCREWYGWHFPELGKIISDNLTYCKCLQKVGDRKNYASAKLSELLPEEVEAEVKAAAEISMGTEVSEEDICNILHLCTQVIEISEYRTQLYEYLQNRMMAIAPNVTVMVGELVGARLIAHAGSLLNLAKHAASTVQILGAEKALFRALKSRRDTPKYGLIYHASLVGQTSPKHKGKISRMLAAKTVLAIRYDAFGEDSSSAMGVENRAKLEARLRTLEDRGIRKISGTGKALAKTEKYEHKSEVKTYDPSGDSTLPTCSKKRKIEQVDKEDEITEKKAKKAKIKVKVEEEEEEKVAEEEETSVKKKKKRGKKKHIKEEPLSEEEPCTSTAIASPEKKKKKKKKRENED
Chain of UniProt Q9UK23 (Q9UK23 whole entry, looked up): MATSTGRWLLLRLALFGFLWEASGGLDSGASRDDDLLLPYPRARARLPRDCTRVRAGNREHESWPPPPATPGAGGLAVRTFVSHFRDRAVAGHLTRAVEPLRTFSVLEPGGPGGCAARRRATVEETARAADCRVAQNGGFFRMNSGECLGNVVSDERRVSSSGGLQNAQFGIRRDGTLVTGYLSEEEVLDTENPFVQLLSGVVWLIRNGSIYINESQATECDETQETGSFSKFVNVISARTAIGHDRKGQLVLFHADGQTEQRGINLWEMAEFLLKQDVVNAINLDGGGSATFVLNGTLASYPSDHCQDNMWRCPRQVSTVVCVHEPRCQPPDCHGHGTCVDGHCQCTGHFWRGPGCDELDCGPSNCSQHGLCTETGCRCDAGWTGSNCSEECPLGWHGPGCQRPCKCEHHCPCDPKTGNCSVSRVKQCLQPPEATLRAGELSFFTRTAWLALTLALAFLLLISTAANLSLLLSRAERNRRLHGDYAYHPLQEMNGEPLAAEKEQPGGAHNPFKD
Chain of UniProt Q7L1V2 (Q7L1V2 whole entry, looked up): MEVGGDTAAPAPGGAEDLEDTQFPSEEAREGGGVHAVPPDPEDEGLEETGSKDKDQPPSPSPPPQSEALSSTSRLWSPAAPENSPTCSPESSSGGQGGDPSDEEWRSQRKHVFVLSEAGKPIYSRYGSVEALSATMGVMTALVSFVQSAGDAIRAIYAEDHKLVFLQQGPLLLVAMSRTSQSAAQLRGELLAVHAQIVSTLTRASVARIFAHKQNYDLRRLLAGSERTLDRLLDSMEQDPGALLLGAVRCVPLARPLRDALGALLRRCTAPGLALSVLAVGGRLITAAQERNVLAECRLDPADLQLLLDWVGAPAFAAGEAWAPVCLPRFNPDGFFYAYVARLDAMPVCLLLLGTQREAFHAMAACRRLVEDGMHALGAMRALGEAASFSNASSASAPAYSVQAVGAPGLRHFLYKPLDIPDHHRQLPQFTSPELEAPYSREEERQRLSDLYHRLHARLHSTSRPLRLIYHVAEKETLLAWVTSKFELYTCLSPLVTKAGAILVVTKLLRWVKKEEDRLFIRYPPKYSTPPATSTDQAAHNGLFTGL
Chain of UniProt Q9NRP0 (Q9NRP0 whole entry, looked up): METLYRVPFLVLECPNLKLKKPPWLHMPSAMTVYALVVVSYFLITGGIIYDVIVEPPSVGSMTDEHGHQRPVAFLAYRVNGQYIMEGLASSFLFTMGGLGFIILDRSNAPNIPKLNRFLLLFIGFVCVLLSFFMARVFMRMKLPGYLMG
Chain of UniProt Q9BSU3 (Q9BSU3 whole entry, looked up): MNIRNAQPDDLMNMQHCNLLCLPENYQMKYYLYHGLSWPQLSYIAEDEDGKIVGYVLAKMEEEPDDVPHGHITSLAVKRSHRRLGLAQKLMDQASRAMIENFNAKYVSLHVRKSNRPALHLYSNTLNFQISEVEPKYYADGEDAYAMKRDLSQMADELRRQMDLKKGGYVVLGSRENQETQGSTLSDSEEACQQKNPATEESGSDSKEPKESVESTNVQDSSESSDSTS
Chain of UniProt Q13952 (Q13952 whole entry, looked up): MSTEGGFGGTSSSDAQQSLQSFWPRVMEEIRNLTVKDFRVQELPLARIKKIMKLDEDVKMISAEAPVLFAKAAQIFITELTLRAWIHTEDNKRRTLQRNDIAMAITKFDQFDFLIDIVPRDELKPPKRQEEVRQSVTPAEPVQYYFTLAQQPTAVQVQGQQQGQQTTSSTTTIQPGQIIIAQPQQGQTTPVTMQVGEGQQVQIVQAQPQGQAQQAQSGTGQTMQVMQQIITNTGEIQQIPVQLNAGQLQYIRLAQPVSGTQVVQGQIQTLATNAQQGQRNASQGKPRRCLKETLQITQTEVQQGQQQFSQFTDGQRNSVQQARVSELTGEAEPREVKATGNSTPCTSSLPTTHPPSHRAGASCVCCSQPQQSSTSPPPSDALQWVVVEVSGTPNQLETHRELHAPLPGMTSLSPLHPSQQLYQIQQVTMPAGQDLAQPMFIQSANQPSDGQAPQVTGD

On to MON1B (UniProt Q7L1V2), for which the log2 fold change in test [1] was 0.015; in test [2], -0.045; in [3], -0.312 (active); in test [4], -0.053; with entinostat, -0.018; in the test with vorinostat, -0.001. Moreover, the log2 fold change with citarinostat was 0.056; with silmitasertib, 0.032; in test [5], 0.052; in test [6], -0.081; with entospletinib, 0.017.
Regarding OSTC (UniProt Q9NRP0), the log2 fold change in [1] is -0.062; in test [2], 0.028; in test [3], -0.107; in test [4], -0.134; in the test with entinostat it was 0.039; with vorinostat it was -0.001. The log2 fold change in the test with citarinostat was 0.074; in the test with silmitasertib, -0.011; in test [5], 0.05; in test [6] it was -0.067; with entospletinib, 0.034.
Take MRPS10 (UniProt P82664): the log2 fold change was -0.014 in test [1]; 0.004 in test [2]; -0.052 in [3]; 0.011 in [4]; -0.033 with entinostat; 0.057 with vorinostat. The log2 fold change in the test with citarinostat was 0.07; with silmitasertib, -0.048; in test [5] it was 0; in [6] it was -0.08; in the test with entospletinib, 0.054.
NOP58 (UniProt Q9Y2X3): the log2 fold change was -0.012 in [1]; 0.052 in [2]; 0.316 in [3]; 0.043 in [4]; -0.05 in the test with entinostat; -0.087 in the test with vorinostat. The log2 fold change with citarinostat was -0.048; with silmitasertib, 0.108; in test [5], 0.082; in test [6], -0.119; in the test with entospletinib it was 0.085.
Turning to NFYC (UniProt Q13952), the log2 fold change was 0.008 in test [1]; -0.079 in [2]; -0.054 in test [3]; -0.027 in test [4]; -0.034 with entinostat; -0.057 with vorinostat. Besides, the log2 fold change with citarinostat was -0.002; with silmitasertib it was 0.024; in test [5] it was -0.058; in test [6] it was -0.044; in the test with entospletinib, 0.033.
Take MTMR14 (UniProt Q8NCE2): the log2 fold change in [1] is -0.02; in test [2] it was -0.08; in test [3], -0.087; in test [4], -0.075; with entinostat it was 0.024; with vorinostat, 0.093. Also, the log2 fold change in the test with citarinostat was 0.08; in the test with silmitasertib it was 0.071; in [5], -0.081; in [6], 0.039; with entospletinib, -0.061.
Regarding NEU1 (UniProt Q99519), the log2 fold change in test [1] is -0.081; in test [2] it was -0.088; in [3], -0.114; in [4], -0.057; with entinostat, 0.003; in the test with vorinostat it was 0.159. In addition, the log2 fold change is 0.087 with citarinostat; 0.04 with silmitasertib; -0.066 in test [5]; -0.063 in test [6]; -0.025 with entospletinib.
As for MMS19 isoform 8 (UniProt Q96T76), the log2 fold change in [1] was 0.01; in test [2] it was -0.026; in [3], -0.157; in [4] it was -0.072; in the test with entinostat, 0.066; with vorinostat, 0.017. The log2 fold change with citarinostat is 0.097; in the test with silmitasertib it was 0.085; in test [5] it was -0.003; in [6] it was -0.007; with entospletinib it was 0.033.
As to NAGPA (UniProt Q9UK23), the log2 fold change is 0.051 in [1]; -0.045 in [2]; 0.03 in test [3]; 0.04 with entinostat; -0.122 with vorinostat; 0.074 with citarinostat. Besides, the log2 fold change with silmitasertib was -0.237; in test [5], 0.043; in test [6], -0.023; in the test with entospletinib, -0.109.
Regarding NAA11 (UniProt Q9BSU3), the log2 fold change in test [1] was 0.139; in test [2], -0.048; in test [3], -0.072; in test [4], 0.167; in the test with entinostat, 0.375 (active); with citarinostat it was -0.05. The log2 fold change with silmitasertib is -0.001; in test [5] it was -0.064; in test [6], -0.022; with entospletinib, -0.041.
In the case of NFYB (UniProt P25208), the log2 fold change in test [1] is -0.022; in test [2], 0.102; in [3], -0.074; in test [4], 0.069; in the test with entinostat it was -0.001; with vorinostat it was -0.038. Further, the log2 fold change in the test with citarinostat was -0.006; in the test with silmitasertib, 0.043; in [6] it was 0.033; with entospletinib, 0.04.
